ALOX12 inh: Primary qHTS assay for inhibitors of human arachidonate 12S-lipoxygenase (ALOX12): Round 2. Polyunsaturated fatty acid lipoxygenase ALOX12 (Homo sapiens), P18054. actives 1.1% (n = 580,000). Potency, µM (series often up to 108 µM), for the others: at the highest dose activity change, negative = inhibition, usual class: inhibitors. purified 12hLO, xylenol orange hydroperoxide absorbance
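Purified human 12hLO (150 nM final) in 25 mM Hepes, 0.01% Triton X-100, pH 7.0 was preincubated 15 min at room temperature with compound. Then 40 uM arachidonic acid was added, 30 min. Hydroperoxide was read by Fe-XO absorbance ratio 573/405 nm.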
PLK1 PBD inh: qHTS for Inhibitors of PLK1-PDB (polo-like kinase 1 - polo-box domain): Primary Screen; Potency, µM, without a hit: max response, negative = inhibition, hits mostly inhibitors; actives 2.8% (n = 360,000); Serine/threonine-protein kinase PLK1 (Homo sapiens), P53350; Plk1 PBD binding of FITC phosphopeptide, fluorescence polarization; note: series mostly up to about 57 µM; nearly all actives have a fitted effect of over 65% in size
VDR inhibitor: Inhibitors of the vitamin D receptor (VDR): qHTS. Vitamin D3 receptor (Homo sapiens), P11473. VDR-SRC2-3 peptide fluorescence polarization, 2 h. Potency, µM, inactives show max response, negative = inhibition, usual class: inhibitors. actives 0.93% (n = 400,000)
Target sequence (P11473 whole entry, looked up): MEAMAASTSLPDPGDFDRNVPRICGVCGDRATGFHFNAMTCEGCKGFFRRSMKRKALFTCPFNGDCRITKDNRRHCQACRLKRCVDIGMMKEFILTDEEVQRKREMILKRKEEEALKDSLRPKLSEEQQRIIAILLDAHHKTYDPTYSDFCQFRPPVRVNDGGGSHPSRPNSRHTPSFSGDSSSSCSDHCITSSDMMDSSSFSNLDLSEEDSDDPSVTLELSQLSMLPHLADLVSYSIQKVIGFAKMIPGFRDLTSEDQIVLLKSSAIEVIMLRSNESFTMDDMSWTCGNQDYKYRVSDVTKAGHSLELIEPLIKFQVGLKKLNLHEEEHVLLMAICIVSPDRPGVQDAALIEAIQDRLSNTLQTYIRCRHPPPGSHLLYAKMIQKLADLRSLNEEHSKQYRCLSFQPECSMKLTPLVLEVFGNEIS
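The screen uses fluorescence polarization to detect compounds that interfere with recruitment of the SRC2-3 coactivator peptide to VDR; plates are read after 2 h at room temperature.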
Sfp inh: qHTS Assay for Inhibitors of Bacillus subtilis Sfp phosphopantetheinyl transferase (PPTase); Biochemical Sfp PPTase activity, qHTS; actives 3.5% (n = 310,000); 4'-phosphopantetheinyl transferase ffp (Bacillus subtilis), Q9F4F7; Potency, µM, without a hit: largest response in the series, negative = inhibition, hits mostly inhibitors; AID 1490, 2009;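 note: the enzyme is Sfp with the accession as filed and its product quenches rhodamine fluorescence; 0% = enzyme reaction without inhibitor and -100% = no enzyme wells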
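Buffer: 50 mM Hepes-Na pH 7.6, 10 mM MgCl2, 0.01% Nonidet P-40, 0.01% BSA. Enzyme 15 nM, pre-exposed to compound 15 min; substrates then added and fluorescence change tracked over 30 min.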
* hit, by the source's call; ? = inconclusive; . = no result given; ! = a repeat was not active; [ ] = another dose, or the depositor's remark. Sampled rows, rich in hits. Any-hit rate of the full collection: about 4.2%. Calls come from the whole dose curve; as a rule, active = well fitted curve in the direction sought with a large enough effect; inconclusive = small, poorly fitted or top-dose-only effect, or another doubt; inactive = no such curve, though single readings can be large; an effect the other way counts as inactive or inconclusive. Unless noted, % is set by controls: 0 for no effect and ±100 for the full control effect; potency is the fitted concentration of half-maximal effect.

SMILES	ALOX12 inh	PLK1 PBD inh	VDR inhibitor	Sfp inh
Cc1ccc2nsnc2c1NC(=O)c1ccc(-c2cc(Cl)ccc2Cl)o1	?	-8%	-6%	28µM*
Cc1nc2ncccc2cc1C(=O)NC(c1nnc2n1CCNCC2)C(C)C (configuration not stated)	51%	.	.	.
N#CC1=C(S)N(c2ccccc2)C(c2ccc(-c3cc(Cl)ccc3Cl)o2)NC1=O (configuration not stated)	?	?	79µM*	28µM*
CCc1ccc(OCC(O)CN2CCC(CN3C(=O)c4cccc5cccc(c45)C3=O)CC2)cc1 (configuration not stated)	-1%	3%	12%	50µM*
Cc1ccc(S(=O)(=O)Nc2nc3ccccc3nc2Nc2cccc(C(=O)O)c2)cc1C	7%	.	.	.
O=C1CCCC2=C1C(c1cn(-c3ccccc3)nc1-c1cccs1)c1c([nH]c(=O)[nH]c1=O)N2 (configuration not stated)	?	24µM*	2%	-3%
COc1ccc(Nc2cc(C)c3cc(C)ccc3n2)cc1	18µM*	.	.	.
Cc1cccc(C)c1NC(=O)C1C(c2ccc3c(c2)OCO3)=Nc2ccccc2N1C(=O)c1cccc(C(F)(F)F)c1 (configuration not stated)	-4%	-11%	.	.
CCC(=O)NNC(=S)NC(=O)c1ccc(C)cc1	-27%	?	-3%	56µM*
COC(=O)N/N=C/c1ccc(-c2ccc(C)c(Cl)c2)o1	-15%	-5%	-8%	6%
CC[C@@]12C(=O)N(c3ccc(C)cc3)C(=O)N1[C@H](c1ccc(OC)cc1)[C@@H]1C(=O)N(C(C)(C)C)C(=O)[C@@H]12	1%	-4%	6%	14%
CC(C)CCNC(=O)c1ccc2c(c1)N(S(=O)(=O)c1ccccc1)CC2	-4%	.	.	.
O=[N+]([O-])c1ccccc1/C=N/n1c(C(F)(F)F)n[nH]c1=S	?	27µM*	10%	22µM*
O=C(Cn1cnc2scc(-c3ccc(F)cc3)c2c1=O)NCC(c1ccco1)N1CCCC1 (configuration not stated)	-2%	-7%	-28%	.
Cc1ccc2nc(-c3ccccn3)c(Nc3ccccc3C)n2c1	-1%	-14%	-7%	1%
COc1cc(CNc2ccccc2SC)ccc1O	?	?	-2%	79µM*
CC(=O)N1N=C(c2ccc(Br)cc2)CC1c1ccc(Br)cc1 (configuration not stated)	?	0%	.	.
COc1cc2c(cc1NC(=O)C(F)(F)F)-c1ccc(NC(=O)C(F)(F)F)cc1C2	5%	6%	-21%	.
S=c1[nH]nc(-c2ccc(Br)cc2)n1Cc1ccccc1	?	12µM*	?	11%
CCOc1ccc2c(c1)n([O-])c1c([n+]2=O)CCCC1	18%	-22%	-11%	20µM*
COCCCn1c(C(=O)Nc2ccc3c(c2)OCO3)cc2c(=O)n3ccccc3nc21	-26%	3µM*	?	-13%
CCCc1nc(SCC(=O)N2CCc3ccccc32)c2c(=O)n(C)c(=O)n(C)c2n1	.	.	.	16%
CC(C)(C)OC(=O)N1CCC(c2nnc(SCc3ccccc3Cl)o2)CC1	1%	.	1%	.
Cc1cc(C)c(/C=C/C(=O)c2ccccc2)c(C)c1	0%	.	.	.
CC(=O)Nc1csc2ccccc12	4%	-18%	-3%	15%
SMILES	ALOX12 inh	PLK1 PBD inh	VDR inhibitor	Sfp inh
COC(=O)c1ccc(CC(=O)c2c(C)cc(O)cc2O)o1	?	-20%	-14%	40µM*
COc1ccc(Nc2nc(S(=O)(=O)c3ccc(C)cc3)c(Cl)s2)cc1	-25%	-7%	6%	7%
O=C(CN1C(=O)/C(=C2\SC(=S)N(C3CCS(=O)(=O)C3)C2=O)c2ccccc21)Nc1ccccc1 (configuration not stated)	?	-13%	-25%	28µM*
CCCCSc1nnc(CCNC(=O)OC(C)(C)C)o1	13%	-3%	-6%	7%
O=C(/C=C/c1ccccc1O)c1ccco1	-9%	-17%	?	2%
O=C1c2ccccc2NC(c2ccc(Cl)cc2)N1c1ccc(O)cc1 (configuration not stated)	-16%	.	.	.
O=C(CSc1ccc(-c2ccco2)nn1)NCc1ccccc1	-22%	-10%	-12%	22µM*
O=C(CSc1nc2ccccc2s1)Nc1ccc(Cl)c(C(=O)O)c1	?	8.4µM*	2%	22µM*
CN1CCc2nc(SCc3ccc(Cl)cc3)c(C#N)c(-c3cccs3)c2C1	20µM*	-21%	?	.
COc1ccccc1/C=C/C=N/NC(=O)c1cc(-c2ccco2)[nH]n1	?	?	14%	13µM*
Cc1ccc(C)c(S(=O)(=O)N2CCN(CC(=O)N3CCc4ccccc4C3)CC2)c1	-113%	0%	22%	56µM*
COc1cc(C(C)=O)ccc1OCC(O)Cn1nc(C)c(Br)c1C (configuration not stated)	4.5µM*	-5%	2%	7%
Cc1ccc(S(=O)(=O)N2[C@@H](c3cccc(Cl)c3)C(C(=O)O)=CC[C@H]2c2cccc(Cl)c2)cc1	?	27µM*	-18%	.
COc1cc(C2Nc3cc(Cl)c(S(N)(=O)=O)cc3S(=O)(=O)N2)cc(OC)c1OC (configuration not stated)	23%	-4%	-7%	13%
COc1cc2c(cc1OC)C(C)N(C(=O)c1cc3n(n1)C(C(F)(F)F)CC(c1ccco1)N3)CC2 (configuration not stated)	11%	-10%	9%	40µM*
C#CC[N+]1(CC#Cc2ccccc2)CCCC1	1%	-9%	-9%	-10%
COc1ccc(C(=O)NCC(c2ccco2)N2CCc3ccccc3C2)cc1 (configuration not stated)	?	3%	2%	.
Cc1cccc(N/N=C/c2ccccc2O)c1	40µM*	-9%	-9%	4%
CC(=C/c1ccccc1)/C=N/Nc1nc(N2CCCCC2)nc(N2CCCCC2)n1	-10%	-7%	-27%	12%
O=C(CSc1nccn(-c2cccc(F)c2)c1=O)Nc1ccc(Cl)cc1F	?	?	89µM*	-19%
COc1ccc(C=C2C(=O)c3ccccc3C2=O)cc1O	-10%	19µM*	-7%	-18%
CC(C)(C)OC(=O)C[C@@H]1C/C=C\C[C@H](CC(=O)NCCO)C(=O)N[C@H](Cc2ccccc2)COC1=O	-24%	-9%	7%	.
Cc1c(CCOC(=O)CC23CC4CC(CC(C4)C2)C3)sc[n+]1CC(=O)c1ccccc1	?	5%	-13%	79µM*
O=C1N=c2ccc(Br)cc2=C1c1sc(=O)[nH]c1O	.	.	.	-29%
COc1ccc(-c2nn3c(C4CCCCC4)nnc3s2)cc1OC	?	21µM*	?	?
Cc1ccc(C2=NN3C(=O)c4ccccc4C3C2)cc1 (configuration not stated)	-11%	-4%	-18%	12%
CCOc1ccc(CN(C)CC(=O)Nc2ccc(Cl)c(Cl)c2)cc1OC	-17%	.	.	.
CCOC(=O)c1cc2c(=O)n3cccc(C)c3nc2n(Cc2ccco2)c1=NC(=O)c1cccnc1	0%	-14%	-17%	25µM*
COC(=O)C1=C(C)N(Cc2ccc(OC)c(OC)c2)C(=O)C1	11%	21µM*	4%	8%

Source: PubChem BioAssay
